According to PubChem BioAssay (NCI):
About 83,000 compounds went through this panel and 20% of them were active in at least one assay; those are over-represented in the sample as a whole.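 Step 1: grow cells in 96-well plates. Step 2: add test compound at a single concentration. Step 3: incubate 48 h. Step 4: record percent growth.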 A number with no mark means an inactive call. Calls of active or inactive are those of the source. How the source made its calls: active means growth percent below 10; inactive means the rest.

Key:
Assay in all cases: NCI-60 one-dose screen, 48 h (100 = growth as untreated, 0 = no growth, -100 = all killed)
Details in all cases: 10 µM unless noted
MOLT-4 leukemia = test system: MOLT-4 leukemia
SR leukemia = test system: SR leukemia
RPMI-8226 leukemia = test system: RPMI-8226 leukemia
OVCAR-8 ovarian = test system: OVCAR-8 ovarian
OVCAR-5 ovarian = test system: OVCAR-5 ovarian
OVCAR-4 ovarian = test system: OVCAR-4 ovarian
SK-OV-3 ovarian = test system: SK-OV-3 ovarian
IGROV1 ovarian = test system: IGROV1 ovarian
OVCAR-3 ovarian = test system: OVCAR-3 ovarian
HS 578T breast = test system: HS 578T breast

SMILES	growth (MOLT-4 leukemia)	growth (SR leukemia)	growth (RPMI-8226 leukemia)	growth (OVCAR-8 ovarian)	growth (OVCAR-5 ovarian)	growth (OVCAR-4 ovarian)	growth (SK-OV-3 ovarian)	growth (IGROV1 ovarian)	growth (OVCAR-3 ovarian)	growth (HS 578T breast)
COc1cc(C=Nc2cccc(C(=O)O)c2)ccc1N(CCCl)CCCl	97.9%	91.9%	100%	95.2%	110%	114%	110%	97%	105%	92.8%
CCCCCCCCOC(=O)CCN1CC1	103%	101%	103%	102%	104%	115%	109%	115%	108%	99.6%
COC(=O)[C@@H](C)C[C@H](Cc1ccccc1)NC(=O)c1nc([C@@H](C[C@H](C(C)C)N(C)C(=O)[C@@H](NC(=O)[C@H]2C[C@H](O)CCN2C)C(C)C)OC(C)=O)sc1C(C)C	11%	3.04% (active)	-4.65% (active)	10.6%	33.4%	35.6%	2.1% (active)	10.2%	2.66% (active)	6.61% (active)
Cc1cc(C)cc(Nc2nc3c(s2)CC[C@@]2(C)C3=CC[C@@H]3[C@@H]2CC[C@]2(C)C(=O)CC[C@@H]32)c1	10.3%	12.5%	4.21% (active)	50.4%	93.3%	70%	79.8%	85.2%	23.8%	58.3%
Nc1ncnc2n[nH]nc12	86.4%	63.1%	43.1%	57.8%	59.3%	57.6%	13.1%	52.2%	75.1%	94.7%
COc1cc([N+](=O)[O-])c2nc(C)ccc2c1[N+](=O)[O-]	98.2%	82.2%	80.7%	89.1%	131%	103%	119%	109%	44.2%	106%
COc1ccc(Nc2ccc([N+](=O)[O-])cc2[N+](=O)[O-])cc1CN(CCCl)CCCl	0.406% (active)	7.8% (active)	0.0676% (active)	30.6%	50.2%	52.8%	48.3%	32.7%	20%	66.7%
Clc1cccc(NCOOC2(OOCNc3cccc(Cl)c3)CCCCCC2)c1	92.7%	5.27% (active)	91.9%	93.9%	96.6%	97.4%	105%	7.21% (active)	97.1%	102%
CC(=O)O[C@H](C[C@H](C(C)C)N(C)C(=O)[C@@H](NC(=O)[C@H]1CCCCN1C)C(C)(C)C)c1nc(C(=O)N[C@@H](Cc2ccccc2)C[C@H](C)C(=O)O)cs1	6.26% (active)	2.59% (active)	16.8%	8.74% (active)	32%	41.6%	28.6%	18.9%	-14.6% (active)	16.7%
COC(=O)[C@@]1(C)CC[C@]2(C)CC[C@]3(C)C4=CC=C5C(=CC(=O)C(O)=C5C)[C@]4(C)CC[C@@]3(C)[C@@H]2C1	-43.3% (active)	-46.7% (active)	-26.7% (active)	-72.9% (active)	-93.1% (active)	-95% (active)	-97.6% (active)	-77.4% (active)	-92.1% (active)	-41.6% (active)
COc1ccc(O)c(CNC(=O)CN2CCCC2=O)c1	101%	98.5%	99.4%	106%	95.1%	103%	112%	104%	103%	94%
Cc1cnc(/C=C/C(=O)O)cc1-c1cc2c(cc1C)C(C)(C)CCC2(C)C	85.5%	66%	50.4%	89.5%	104%	85.4%	84.4%	94.4%	57.8%	69.9%
